Assay outcomes as filed in PubChem BioAssay.
Rce1 inh: blocks yeast Ras-converting enzyme | Q03530 | yeast membranes, quenched prenylated peptide cleavage fluorescence | calls only | actives 0.27% (n = 290,000);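 active = fall in fluorescence gain of 50% or more versus controls, with final raw signal at or below 3038400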;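 note: plate controls were neutral control wells for no effect and wells lacking membranes for full effect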
ADAM17 inh: inhibits human ADAM17. inhibition, % at 6.95 µM. recombinant ADAM17, EDANS/DABCYL FRET peptide cleavage. AID 720648. actives 0.83% (n = 370,000);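 active = inhibition above the mean of compounds lying between control limits plus 3 SD, set per campaign, cut at about 8.5% in these data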;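 note: 0% = DMSO-only wells as the low control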
ADAM10 inh: ADAM10 inhibition, QFRET primary screen; AID 720582; inhibition, % at 7 µM; actives 0.62% (n = 370,000); recombinant ADAM10, EDANS/DABCYL FRET peptide cleavage, 3 h; O14672;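 active = inhibition above a per-campaign cutoff equal to the mean of compounds falling between control-based bounds plus 3 SD, cut at about 20% in these data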;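 note: 0% = DMSO wells while the 100% control is not disclosed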
PLC-beta3 inh: PLC-beta3 (human) inhibition, primary screen. Purified PLC-beta3, fluorogenic substrate, fluorescence. inhibition, % at 12.2 µM. actives 0.18% (n = 370,000). AID 720704; in the data active = inhibition above about 11%;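 note: 0% = median of compound wells on plate and 100% = full blocker control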
PLCg1 inh: blocks human PLC-gamma1 enzyme activity; P19174; purified PLC-gamma1, fluorogenic substrate, fluorescence; inhibition, % at 12.2 µM; actives 0.84% (n = 370,000); in the data active = inhibition above about 9.5%
ADAM10 confirm: confirmation of inhibitors of human ADAM10. shares compounds with ADAM10 inh. ADAM10 QFRET peptide cleavage, EDANS fluorescence. inhibition, % at 6.95 µM. actives 1% (n = 2,100);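 active = inhibition above about 20% chosen separately for each screening run, limit read from the data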;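 note: 0% = DMSO wells and 100% = marimastat wells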
ADAM17 ctr: ADAM17 inhibition, counter-screen for ADAM10 exosite hits; inhibition, % at 6.95 µM; shares compounds with ADAM10 inh; ADAM17 QFRET peptide cleavage, EDANS fluorescence; actives 0.5% (n = 2,100);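 active = mean triplicate inhibition above the solvent-only control wells' mean plus 3 SD, cut at about 12% in these data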;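 note: 0% = DMSO wells and 100% = marimastat wells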
An asterisk follows results filed as active; i = inactive; / = not tested or not shown. Hits are enriched below; roughly 2.1% of the tested compounds scored in any of these assays.

SMILES	Rce1 inh	ADAM17 inh	ADAM10 inh	PLC-beta3 inh	PLCg1 inh	ADAM10 confirm	ADAM17 ctr
COc1ccc(N(C)S(=O)(=O)c2cccc(C(=O)OCC(=O)Nc3cc(C)ccc3OC)c2)cc1	/	4	9	-2	-3	/	/
O=C(NCCN1CCOCC1)c1ccc(NS(=O)(=O)c2cccc([N+](=O)[O-])c2)cc1	i	-6	-12	-3	-2	/	/
CCCCOc1cccc2c(=O)n(CC(=O)Nc3ccc4c(c3)OCCO4)ccc12	/	-4	-4	1	-1	/	/
CCN(c1ccc(NC(=O)COC(=O)CCc2cc(OC)c(OC)c(OC)c2)cc1)C(C)C	i	0	21*	-2	-5	1	0
COc1cccc(NC(=O)C2(C)CCN2C(=O)Cc2ccc(-c3ccccc3)cc2)c1 (configuration not stated)	/	8	25*	-4	-1	6	2
Oc1ccc(C[C@H]2CNC(=S)N2CC2CCCN2C[C@H](Cc2ccccc2)N2C[C@H](Cc3ccc(O)cc3)N(CC3CCCCC3)C2=S)cc1 (some centres not stated)	/	4	25*	6	5	15	6
O=C(O)c1ccc(-c2nnn(Cc3cccc(C(F)(F)F)c3)n2)cc1	i	-2	7	2	4	/	/
O=C(O)c1ccccc1C(=O)NCCc1c(C(=O)O)[nH]c2ccc(F)cc12	i	-2	5	-4	3	/	/
O=C(CSc1nc2ccc(NC(=O)c3ccccc3C(=O)O)cc2s1)Nc1c(Cl)cccc1Cl	i	4	20*	-24	-5	0	1
CCc1c(-c2ccccc2)ncn1Cc1cccc(-c2ccccc2)c1	/	17*	25*	8	7	7	3
CCOC(=O)CCc1c(C)n(CC)c2cc(-c3ccccc3OC)nn2c1=O	i	-61	-178	-56	-47	/	/
Cc1ccc(/C=C/C(=O)Nc2ccc(S(=O)(=O)Nc3onc(C)c3C)cc2)cc1	i	1	21*	-1	9	-1	0
O=C(Nc1ccc(S(=O)(=O)NCCc2ccccc2)cc1)c1ccc(Br)o1	/	6	21*	-4	-1	2	1
CC(=O)N1CCN(C(=O)COC(=O)c2ccc(S(C)(=O)=O)cc2)CC1	/	2	-28	5	6	/	/
CC(C)c1ccc(OCC(=O)NCc2ccccc2)cc1	i	0	78*	-1	1	0	0
COc1cc(NC(=O)C/C(C)=N/NC(=O)c2cccs2)c(OC)cc1Cl	i	15*	28*	0	4	0	1
O=C(Nc1cc(Sc2ccccn2)cc([N+](=O)[O-])c1)c1cccc(Cl)c1	i	7	20*	4	0	7	3
Cc1ccc(C(O)c2ncc(-c3cccc(C(F)(F)F)c3)[nH]2)c(C)c1 (configuration not stated)	/	5	5	7	3	/	/
COC(=O)[C@]12C[C@H](CC(=O)NCc3ccc(C)o3)C(=O)N(Cc3ccc4c(c3)OCO4)C1=C[C@H](COCc1ccccc1)O[C@@H]2C	/	3	4	1	4	/	/
CC(NC(=O)COC(=O)CNS(=O)(=O)/C=C/c1ccccc1)c1ccccc1 (configuration not stated)	/	3	-6	-6	-5	/	/
O=C(NCC(=O)N(c1cccnc1)C(C(=O)NC1CCCCC1)c1cccnc1)c1ccco1 (configuration not stated)	i	-3	-1	-2	-2	/	/
O=C(/C=C/c1ccco1)NC(=S)Nc1ccccc1	i	5	23*	-15	-3	3	1
O=C(Nc1ccc2ccccc2c1)NC1CCCCN(Cc2cccc(Cl)c2)C1=O (configuration not stated)	/	1	9	0	0	/	/
COc1cccc(N2CCN(S(=O)(=O)c3ccc(-n4cnnn4)cc3)CC2)c1	i	3	1	-4	3	/	/
COc1ccc(NC(=O)c2ccc(-c3ccccc3)cc2)cc1NS(=O)(=O)c1ccc(F)cc1	i	8	24*	-65	-55	31*	9
SMILES	Rce1 inh	ADAM17 inh	ADAM10 inh	PLC-beta3 inh	PLCg1 inh	ADAM10 confirm	ADAM17 ctr
CC(Nc1ccc(Cl)cc1)c1cc(Cl)ccc1O (configuration not stated)	i	8	23*	3	7	3	1
COc1cc(N=Nc2ccc(Br)cc2)cc(C=O)c1O	/	-1	-7	2	3	/	/
O=C(Nc1nonc1NC(=O)c1cccs1)c1cccs1	i	-4	-9	-1	-2	/	/
CCC(CC)C(C(=O)NCc1ccccc1)N1CCN(CCN2CCOCC2)CC1 (configuration not stated)	/	3	-12	-1	1	/	/
CCCCn1c(N)c(N(CCOC)C(=O)c2cc(=O)[nH]c3ccccc23)c(=O)[nH]c1=O	/	-5	-30	-5	-1	/	/
CC(C)CC(NS(=O)(=O)OCC(Cl)(Cl)Cl)c1ccccc1 (configuration not stated)	i	4	20*	4	-2	6	2
FC(F)(F)c1ccc(-c2nc(=S)[nH][nH]2)cc1	i	3	25*	-6	4	1	2
CCOC(=O)c1c(C)[nH]c(C)c1C(=O)CN1C(=O)NC2(CCCCCC2)C1=O	/	0	-12	1	-1	/	/
O=C(NCc1cccnc1)c1ccc(Br)o1	i	2	-6	-3	0	/	/
Fc1ccc(NC(=S)Nc2cc(-c3ccccc3)[nH]n2)cc1Cl	i	5	22*	-9	-1	10	3
O=C(COC(=O)CCc1c[nH]c2ccccc12)NC(c1ccccc1)c1ccccc1	i	7	24*	-1	8	7	2
CS(=O)(=O)N1CCN(c2ccccc2NC(=S)NC(=O)c2cccs2)CC1	i	2	3	-2	1	/	/
COc1ccc(S(=O)(=O)NCc2ccccn2)cc1Br	i	5	23*	3	8	-2	0
